Most compounds without a hit are left out; they make up all but 9.3% or so of the library.
Sm TGR inh = inhibitors of Schistosoma mansoni thioredoxin glutathione reductase. Potency, µM (series often up to 114 µM), usual class: inhibitors. Q962Y6. purified TGR, DTNB reduction, TNB absorbance 405 nm. 360,000 compounds, 3% hits; further: nearly all actives have a fitted effect of over 60% in size
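TGR 20 nM + NADPH 100 uM (dispensed conc.), cpd preinc 15 min RT; start with NADPH (500 uM addition) then DTNB (15 mM addition). Kinetic TNB absorbance, 405 nm filter. Four-parameter Hill fit across titration.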
FMDV antiviral = blocks foot and mouth disease virus | FMDV antiviral cell-based qHTS | Potency, µM (titrated, usually from 57.9 µM), most hits filed as inhibitors | 410,000 compounds, 1.2% hits; calls by dose curve; tested in HEK293T cells; further: read-out not given here; nearly all actives have a fitted effect of over 45% in size
HCV inh = inhibitors of hepatitis C virus infection; 340,000 compounds, 3.4% hits; Potency, µM (highest dose often 41.8 µM), usual class: inhibitors; Huh7.5.1 HCVcc-Cre infection, luciferase reporter, 44 h
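HCVcc-Cre virus at an moi near 0.5 was added right after compound to cells cultured 4 h from seeding (1,000 cells/well). Luciferase activity was determined 44 h later, 15 min after substrate addition at RT.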
HCMV inh = human cytomegalovirus inhibition | HFF cells, HCMV-luciferase reporter, 72 h; hits give low values | 410,000 compounds, 4.5% hits | activity change, negative = inhibition, % at 57.5 µM; in the data active means activity change below about -60%; inconclusive means no clear call, values can overlap the other calls; inactive means above about -39%
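After 16 h attachment at 37C, HFF cells received test compound and HCMV-luciferase (1 PFU/cell); reporter luminescence read 72 h later, data normalized against buffer-only and known inhibitor Salinomycin.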
VACV Venus inh = inhibitors of vaccinia virus (Venus reporter); AID 720580; Vaccinia virus Venus reporter expression, fluorescence; Potency, µM (top dose mostly 36.5 µM), hits mostly inhibitors; 330,000 compounds, 0.46% hits; calls by dose curve; tested in A549 cells; further: nearly all actives have a fitted effect of over 30% in size
VACV mCherry inh = inhibitors of vaccinia virus infection (mCherry reporter signal). Vaccinia virus mCherry reporter infection, fluorescence. Potency, µM (doses to about 36.5 µM), most hits filed as inhibitors. 310,000 compounds, 0.63% hits; calls by dose curve; tested in A549 cells; further: nearly all actives have a fitted effect of over 35% in size
Large screens that a line does not name were inactive. Unless noted, the call rests on the fitted dose curve; in most records, active means well fitted curve in the direction sought with a large enough effect; inconclusive means small, poorly fitted or top-dose-only effect, or another doubt; inactive means no such curve, though single readings can be large; an effect the other way counts as inactive or inconclusive.

CC1=C(C(=O)OC2CCCC2)C(c2cccc(Cl)c2Cl)CC(=O)N1 (centres undefined)	FMDV antiviral inconclusive, HCMV inh -75 (no result: HCV inh)
Cc1ccc(S(=O)(=O)N2CCCC2C(=O)OCc2ccco2)cc1 (centres undefined)	Sm TGR inh 4.5µM (no result: HCMV inh)
S=c1[nH]cnc2scc(-c3ccc(Cl)cc3)c12	FMDV antiviral inconclusive
CCCS(=O)(=O)c1nc(S(=O)(=O)c2ccc(C)cc2)c(N2CCOCC2)s1	HCMV inh -63
O=S(=O)(Nc1cccc2cccnc12)c1ccc(S(=O)(=O)N2CCCC2)cc1	HCV inh 2.8µM, HCMV inh -86 (no result: FMDV antiviral)
N#Cc1ccccc1Cn1cc(C(=O)c2cccs2)c2ccccc21	HCMV inh -81
COc1ccc(NS(=O)(=O)c2ccc3ccccc3c2)c2ncccc12	HCV inh inconclusive, HCMV inh -92, VACV mCherry inh inconclusive
Cc1ccc(-c2nc(CCNC(=O)c3ccco3)cs2)cc1	FMDV antiviral inconclusive, HCV inh 10µM
CC[C@@H]1CC=C[C@H]2[C@H]1C(=O)N(Cc1ccccc1)[C@H]2c1ccoc1	Sm TGR inh inconclusive, FMDV antiviral inconclusive, VACV Venus inh inconclusive, VACV mCherry inh inconclusive (no result: HCMV inh)
CCC1(C)Cc2c(sc3nc(SC)nc(NCCN(C)C)c23)CO1 (centres undefined)	HCV inh inconclusive, HCMV inh -108 (no result: VACV Venus inh, VACV mCherry inh)
Nc1nonc1-c1nc2ccccc2n1CC(=O)Nc1ccccc1C(=O)O	none (no result: HCV inh)
COc1cc(C(=O)NCC(c2ccc(N(C)C)cc2)N2CCCC2)cc(OC)c1OC (centres undefined)	none (no result: HCV inh)
CCOc1ccc(C(=O)CCC(=O)Nc2cc(C)ccn2)cc1	none
O=C1CN(C(=O)COC(=O)CCS(=O)(=O)c2ccccc2)c2ccccc2N1	none
CC(C)(C)n1nnnc1C(c1cccc(C#N)c1)N1CCCCCC1 (centres undefined)	none
O=C(Nc1ccccc1)c1cccc(C(F)(F)F)c1	none
Brc1ccc(Cn2c(-c3ccc(Br)o3)nc3ccccc32)o1	Sm TGR inh 22µM
Cc1noc(C)c1COC(=O)c1ccc(S(=O)(=O)NCc2ccco2)cc1	Sm TGR inh 39.8µM, FMDV antiviral inconclusive, HCV inh inconclusive (no result: VACV mCherry inh)
N=c1ccn2c(n1)OC1C(O)C(CO)OC12 (centres undefined)	HCMV inh -100, VACV Venus inh inconclusive, VACV mCherry inh 28µM
CCOc1ccc(CCNC(=O)c2nnn(CC(=O)Nc3ccc(C)cc3)c2N)cc1OCC	none (no result: HCMV inh, VACV Venus inh, VACV mCherry inh)
CNc1nc(N)c([N+](=O)[O-])c(Nc2cccc(F)c2)n1	HCV inh 22.4µM
O=C(c1ccc(CS(=O)Cc2ccccc2Cl)o1)N1CCN(c2cccc(Cl)c2)CC1 (centres undefined)	Sm TGR inh inconclusive, HCV inh inconclusive
CC(Sc1nc2ccccc2c(=O)n1CCCN1CCOCC1)C(=O)N1CCc2ccccc21 (centres undefined)	none (no result: Sm TGR inh)
O=C(NCC(=O)N(Cc1cccs1)C(C(=O)NC1CCCCC1)c1ccncc1)c1ccco1 (centres undefined)	Sm TGR inh 45µM
c1ccc(N2CCN(c3ncnc4scc(-c5cccs5)c34)CC2)cc1	HCV inh 11µM (no result: VACV Venus inh, VACV mCherry inh)
Cc1ccc2c(c1)=NC(=O)/C(=C/c1c(O)[nH]c(=O)[nH]c1=O)C=2	Sm TGR inh inconclusive (no result: VACV Venus inh, VACV mCherry inh)
Cc1ccc(C(=O)c2cn(Cc3ccccc3)c3cc4c(cc3c2=O)OCCO4)cc1	HCMV inh inconclusive, VACV mCherry inh inconclusive (no result: HCV inh)
COc1ccc2cc(C(=O)NCc3ccccc3CN3CCCC3)ccc2c1	HCV inh 7.1µM (no result: VACV Venus inh, VACV mCherry inh)
COc1ccc(Nc2ncnc3scc(-c4ccc(OC)cc4)c23)cc1	FMDV antiviral inconclusive, HCV inh 6.3µM, HCMV inh inconclusive, VACV mCherry inh inconclusive
C/C(=N/NC(N)=S)c1ccc(Br)s1	HCV inh inconclusive, HCMV inh inconclusive, VACV Venus inh inconclusive, VACV mCherry inh inconclusive
CCn1c(-c2ccccc2SC)n[nH]c1=S	none

Compound activity deposited in PubChem BioAssay by National Center for Advancing Translational Sciences (NCATS).
